The full list was thinned out, with hits kept by preference.
Methyltransferases: Primary Screen for Target Class Profiling of Small Molecule Inhibitors of Methyltransferases; purified enzyme, MTase-Glo SAH luminescence; stronger effect = lower value; calls only at 40 µM; actives 3.9% (n = 25,000); call rule not given here
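Each enzyme was reacted with SAM and its substrate, with compounds tested once at 40 uM; SAH formed was read by MTase-Glo luminescence.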
Calls only; 0 = inactive; + = active, no number.

SMILES	Methyltransferases
C=C1C(=O)OC2/C=C(\C)CC/C=C(\C)CC(OC(C)=O)C12 (stereo not drawn)	0
O=C(Nc1ccc(Oc2cccnc2)cc1)C1CCN(CCCc2ccccc2)CC1	0
CC[C@H]1CN(c2nc(N)c(C(N)=O)nc2Cl)CCN1C1CCN(Cc2ccc(Cl)cc2)CC1	+
COc1cccc(N2C(=O)NC(=NC3CCCC3)C23CCN(Cc2ccccc2)C3)c1 (stereo not drawn)	0
CCc1cccc(NC(=O)Cn2nc3n(C4CC4)c(=O)c4ccc(C(=O)NC(C)C)cc4n3c2=O)c1	0
O=C(Cn1ccc2cc(S(=O)(=O)N3CCCCC3)ccc21)N1CCCCC1	0
C=CC(C)(O)CC/C=C(\C)C(=O)O[C@@H]1[C@@H](O)[C@H](OC(C)(C=C)CC/C=C(\C)C(=O)O[C@@H]2O[C@H](CO)[C@@H](O)[C@H](O)[C@H]2O)O[C@H](CO)[C@H]1OC(=O)/C(C)=C/CCC(C)(O)C=C (stereo partly drawn)	0
CCN(CC)CCNC(=O)CCCc1nnc2n3nc(-c4ccccc4)nc3c3ccccc3n12	+
COc1ccc(NC(=O)Cn2nc3nc(Nc4ccc(F)cc4)ccn3c2=O)cc1Cl	0
COc1ccc2c(c1)c(NC(C)=O)c1n2CC(C)(C(=O)NC2CCCC2)N(Cc2ccccc2)C1=O (stereo not drawn)	0
COc1ccc(-c2cc3n(n2)CC(C)(C(=O)NCc2ccccc2OC)N(Cc2ccc(F)cc2)C3=O)cc1 (stereo not drawn)	0
CS(=O)(=O)c1cccc(CNc2nc(Nc3ccc4c(c3)CCC(=O)N4)ncc2C(F)(F)F)c1	+
NS(=O)(=O)c1ccc(C(=O)NC(Cc2ccncc2)C2CC(O)C2)cc1 (stereo not drawn)	0
CC(C)(O)C(=O)N1CCN(c2ccc(C(F)(F)F)c(C3=C(c4c[nH]c5ccccc45)C(=O)NC3=O)c2)CC1	+
CC1(C)CC[C@]2(C(=O)O)CC[C@]3(C)C(=CCC4[C@@]5(C)C[C@@H](O)[C@H](O)C(C)(C)C5CC[C@]43C)[C@@H]2[C@@H]1O (stereo partly drawn)	0
CC(C)c1ccc(NC(=O)Cn2c(=O)oc3cc(S(=O)(=O)N4CCCCC4)ccc32)cc1	0
CCOC(=O)c1cc2n(n1)CC(C)(C(=O)NC1CCCCC1)N(Cc1cccc(C)c1)C2=O (stereo not drawn)	0
COc1ccc(N2CCN(C(=O)c3ccc4c(=O)nc5c(-c6ccccc6F)n[nH]n5c4c3)CC2)cc1	0
CC1CCN(S(=O)(=O)c2ccc3c(ccn3CC(=O)NCCc3ccco3)c2)CC1	0
CC1(C(=O)NC2CCCCC2)Cn2c(cc3sccc32)C(=O)N1CCCN1CCOCC1 (stereo not drawn)	0
CCCn1c(=O)c2ccc(C(=O)NC(C)C)cc2n2c(SCC(=O)Nc3cccc(Cl)c3)nnc12	0
Cc1c(C)n(Cc2ccc(-c3ccccc3C(=O)O)cc2)c2ccc(C(=O)N[C@@H](C)c3ccc([N+](=O)[O-])cc3)cc12	+
Cc1ccc(NC(=O)c2sc(=S)n3c2[nH]c(=O)c2cc(Cl)ccc23)c(C)c1	0
O=C(Nc1ccc(F)c(Cl)c1)N1CCn2cccc2C1Cc1ccccc1 (stereo not drawn)	+
COCCOC(=O)C1=C(C)NC(C)=C(C(=O)OC(C)C)C1c1cccc([N+](=O)[O-])c1 (stereo not drawn)	0
SMILES	Methyltransferases
O=C(N[C@H](c1ccccc1)C1CC(O)C1)c1ccc(-n2cccn2)cc1 (stereo partly drawn)	0
CN(C)c1ccc(CN2C(=O)c3cc(-c4ccccc4)nn3CC2(C)C(=O)NCc2ccccc2)cc1 (stereo not drawn)	0
Cc1nn2c(SCC(=O)Nc3ccc(C(C)C)cc3)nnc2[nH]c1=O	0
COc1cccc(N2C(=O)c3cc(-c4ccccc4)nn3CC2(C)C(=O)NCc2ccccc2)c1 (stereo not drawn)	0
COc1ccc(CCNC(=O)c2cc3n(n2)CC(C)(C(=O)NCc2ccccc2)N(C)C3=O)cc1OC (stereo not drawn)	0
COC(=O)C1=COC(OC2OC(CO)C(O)C(O)C2O)C2C1CC(OC(=O)C(O)CC(=O)O)C2C (stereo not drawn)	+
Cn1nc2n(Cc3ccccc3)c(=O)c3ccc(C(=O)NC4CCCC4)cc3n2c1=O	0
CCOCCCN1C(=O)c2cc3occc3n2CC1(C)C(=O)NC1CCCCCC1 (stereo not drawn)	0
CCc1ccccc1NS(=O)(=O)c1ccc2c(c1)NC(=O)C(C)C(=O)N2 (stereo not drawn)	0
Cc1cc2c(cc3n2CC(C)(C(=O)NC2CCCCCCC2)N(Cc2cccc(F)c2)C3=O)o1 (stereo not drawn)	0
CCCN1C(=O)c2c(C(=O)NCCc3ccc(OC)cc3OC)ncn2CC1(C)C(=O)NCc1ccc(C)cc1 (stereo not drawn)	0
O=S(=O)(Nc1cccc2c1CCCC2)c1ccc2[nH]c3c(c2c1)CCCC3	0
CCOCCCNC(=O)C1(C)Cn2c(ccc2-c2ccco2)C(=O)N1c1ccc(OC)c(OC)c1 (stereo not drawn)	0
CCC(C(=O)NCc1cccc(OC)c1)n1ccc2cc(S(=O)(=O)N3CCCCC3)ccc21 (stereo not drawn)	0
C=CCn1c(=O)c2ccc(C(=O)NC(C)C)cc2n2c(=O)n(CC(=O)Nc3ccc(C)c(F)c3)nc12	0
COc1ccc(CCN2C(=O)c3cc4oc(C)cc4n3CC2(C)C(=O)NC2CCCCC2)cc1OC (stereo not drawn)	+
COc1ccc(OC)c2c1cc1n2CC(C)(C(=O)NC2CCCCC2C)N(Cc2ccccn2)C1=O (stereo not drawn)	0
O=C(NCc1ccc(Cl)cc1)c1ccc2c(=O)[nH]c3c(C(=O)NC4CCCC4)sc(=S)n3c2c1	+
O=c1c2ccccc2n2c(=O)n(Cc3cccc(Cl)c3)nc2n1Cc1ccc(F)cc1	0
COCCCN1C(=O)c2ccccc2CC1(C)C(=O)NC1CCCCCCC1 (stereo not drawn)	0
CCc1ccc(NC(=O)Cn2nc3n(CCc4ccccc4)c(=O)c4ccccc4n3c2=O)cc1	0
CCn1cc(-c2ccnc3[nH]c(-c4cccc(CN(C)C)c4)cc23)c(-c2ccc(NC(=O)N(C)C)cc2)n1	+
O=c1[nH]c2ccc(S(=O)(=O)NCCc3ccc(Cl)cc3)cc2[nH]1	0
Cc1ccc(C)c(S(=O)(=O)c2nnn3c2nc(N2CCCC2)c2ccccc23)c1	0
CC(C)CCN1C(=O)c2nc3ccccc3n2CC1(C)C(=O)NC1CCCC(C)C1C (stereo not drawn)	0
SMILES	Methyltransferases
Cc1cc2c(cc3n2CC(C)(C(=O)NC2CCCCCC2)N(Cc2ccco2)C3=O)o1 (stereo not drawn)	0
CC(C)CNC(=O)c1ccc2c(=O)n(C)c3nn(Cc4ccccc4Cl)c(=O)n3c2c1	0
CCOc1ccc(CCNC(=O)CCc2nnc3n(CC(C)C)c(=O)c4ccccc4n23)cc1	0
C/C=C(\C)C(=O)OCC1OC(OCC2OC(OC3(CO)OC(CO)C(O)C3O)C(O)C(O)C2O)C(O)C(O)C1O (stereo not drawn)	0
Cn1cc(CN2CCCCCNC(=O)[C@@H]3CCC[C@@H]32)c2ccccc21	0
COc1ccc(CCNC(=O)CCCc2nnc3n4nc(C)nc4c4ccccc4n23)cc1OC	0
CC1CCCC2OC2C(=O)c2c(O)cc(O)cc2CC(=O)O1 (stereo not drawn)	0
COCCCNC(=O)c1cnc2c(c1)N(C(=O)Cc1cn(C)c3ccccc13)CCC2	0
CCOCCCNC(=O)C1c2c(n(C)c3ccccc23)SCC(=O)N1c1ccc(C(C)C)cc1 (stereo not drawn)	0

Bioassay records as filed in PubChem.
